Compound activity as filed in PubChem BioAssay.
Pf growth 48h: inhibits P. falciparum growth in the first generation, 48 h; P. falciparum luciferase growth in erythrocytes, 48 h; Potency, µM (highest dose often 28.7 µM), without a hit: at the highest dose activity change, negative = inhibition, most hits filed as inhibitors; hit rate 5.9% among 310,000; AID 504832; further: potency means the concentration at half of the fitted maximal effect; on the % scale 0 is the no-effect control and ±100 the full control effect
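Luminescence readout; reporter = integrated firefly luciferase in P. falciparum. RBC culture at 2% hematocrit, 0.1% parasitemia final, 37 C/5% CO2; decreased signal taken as growth inhibition.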
Giardia FBPA inh: inhibitors of Giardia lamblia fructose-1,6-bisphosphate aldolase. A8B2U2. purified Giardia FBPA. Potency, µM (highest dose often 59.6 µM), for the others: top-dose activity, negative = inhibition, usual class: inhibitors. hit rate 0.71% among 290,000; further: potency means the concentration at half of the fitted maximal effect; on the % scale 0 is the no-effect control and ±100 the full control effect; nearly all actives have a fitted effect of over 55% in size
Target sequence (A8B2U2 whole entry, looked up): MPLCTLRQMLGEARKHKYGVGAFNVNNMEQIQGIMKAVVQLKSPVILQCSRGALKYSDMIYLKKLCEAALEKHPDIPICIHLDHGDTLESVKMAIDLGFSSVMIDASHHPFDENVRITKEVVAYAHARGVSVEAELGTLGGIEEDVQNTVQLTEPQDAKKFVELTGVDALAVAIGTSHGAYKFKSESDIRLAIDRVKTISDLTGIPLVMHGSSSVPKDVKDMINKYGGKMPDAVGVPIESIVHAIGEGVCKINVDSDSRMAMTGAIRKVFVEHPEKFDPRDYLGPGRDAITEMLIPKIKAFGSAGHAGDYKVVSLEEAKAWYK
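40 nM FBPA preincubated 10 min at RT with compound (up to 57.5 uM final), then substrate plus GAPDH/TPI/NAD/arsenate coupling and diaphorase/resazurin added. Fluorescence read after 20 min at RT, 525/598 nm.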
Shiga toxin inh: blocks Shiga toxin action in Vero cells. Vero cells, Shiga toxin protein synthesis inhibition reporter. inhibition, % at 38.7 µM. hit rate 9.2% among 290,000. AID 2315; in the data active means inhibition mostly above about 28%, no sharp cut-off; inactive means mostly below about 43%; further: 0% is about no effect
NS1 function inh: influenza NS1 inhibition; Potency, µM (series often up to 46.1 µM), without a hit: at the highest dose activity, positive = more growth; hit rate 0.4% among 270,000; AID 2326; calls by dose curve; further: potency means the concentration at half of the fitted maximal effect; actives are rising curves; nearly all actives have a fitted effect of over 50% in size
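In this qHTS, NS1 from influenza A is expressed in budding yeast, where it slows growth. Cells are switched from glucose to 2% galactose medium (pH 6.0, -URA), treated with compound, and growth recovery is read at OD600.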
Pf growth 96h: inhibits malaria parasite growth, 96 h; P. falciparum luciferase reporter growth, 96 h; Potency, µM (series often up to 28.7 µM), without a hit: at the top dose activity change, negative = inhibition, hits mostly inhibitors; hit rate 6.9% among 320,000; AID 504834; further: potency means the concentration at half of the fitted maximal effect; on the % scale 0 is the no-effect control and ±100 the full control effect
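P. falciparum expressing integrated firefly luciferase grown in erythrocytes (2% hematocrit, 0.05% parasitemia final) with compounds for 96 hours at 37 C, 5% CO2. Growth inhibition read as loss of luminescence after adding luciferase detection reagent.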
CHX counter: affects cycloheximide protein synthesis inhibition readout, counter-screen; cell reporter, cycloheximide protein synthesis inhibition counterscreen; max response, %; hit rate 12% among 300,000; AID 2314; in the data active means max response mostly above about 13%, no sharp cut-off; inactive means mostly below about 14%; further: read at 38.3 µM for the half of the compounds with a filed dose; 0% is about no effect
Active calls of the source: *; i = inactive; ? = inconclusive; . = not tested or not shown; [ ] = dose if it differs, or a comment. Only some compounds are listed: those with a hit (about 21% of all), similar ones and a draw of the others. Unless noted, the call rests on the fitted dose curve; in most records, active means well fitted curve in the direction sought with a large enough effect; inconclusive means small, poorly fitted or top-dose-only effect, or another doubt; inactive means no such curve, though single readings can be large; an effect the other way counts as inactive or inconclusive.

SMILES | Pf growth 48h | Giardia FBPA inh | Shiga toxin inh | NS1 function inh | Pf growth 96h | CHX counter
COc1ccccc1N1CCN(C2CCCN(Cc3c(F)cccc3F)C2)CC1 (configuration not stated) | 16% | 2% | -1 | -6% | -62% | -3
COc1ccccc1NC(=O)N1CCCC(CNC(=O)c2ccccc2Cl)C1 (configuration not stated) | -25% | . | 27 | -11% | -2% | 0
CCN1CCN(C(=O)/C(=C/c2ccco2)NC(=O)c2ccccc2)CC1 | 15% | 2% | 5 | -8% | -7% | -7
O=C(NN=C1C2CC3CC(C2)CC1C3)c1cccs1 | . | -7% | 73* | -2% | 60% | 48*
O=[N+]([O-])c1ccc(CNc2ccc(F)cc2)s1 | -17% | ? | -10 | -27% | -21% | -1
Fc1ccc(-c2cn3cc(C(F)(F)F)cc(Cl)c3n2)cc1 | 375% | -15% | 103* | 8% | 118% | 28*
CCN(CC(=O)NCc1ccc(Cl)cc1)C(=O)CCc1ccccc1O | 13% | . | -5 | 1% | 24% | -2
Cc1cc2cc(CN(CCCO)S(=O)(=O)c3cccc4nsnc34)c(=O)[nH]c2cc1C | 9.3µM* | -20% | -2 | -6% | -6% | 1
COc1ccc(OC)c(Nc2ncnc3c2cnn3-c2ccccc2)c1 | 2% | -13% | 44 | -45% | 22% | 21*
CC(=O)Nc1cccc(-c2nc3ccccc3o2)c1 | 0% | 22% | 40* | -38% | 0% | 28*
O=C(O)/C=C1\CCCc2ccccc2[C@H]1O | . | 3% | . | . | . | .
Cc1cc(N2CCC(C)CC2)nc2cccc(O)c12 | . | -11% | 55 | -17% | 12µM* | 23
CC1(C(=O)N/N=C/c2ccc3c(c2)OCO3)CC1(Br)Br (configuration not stated) | 11% | . | 13 | 1% | 5.2µM* | 17
O=c1oc2ccccc2cc1N1CCOCC1 | 23% | -4% | -14 | 11% | 27% | -3
CC(Sc1nnc2c(n1)[nH]c1ccccc12)C(=O)NC1CCCCC1 (configuration not stated) | 9.3µM* | . | 2 | 0% | -12% | -3
O=C(NCc1cccnc1)/C(=C\c1ccc(-c2cccc(Cl)c2)o1)S(=O)(=O)c1ccccc1 | 9.3µM* | 6% | -14 | -14% | ? | -13
CCN(CC(=O)Nc1ccc2c(c1)OCCO2)C(=O)/C=C/c1cccc(OC)c1OC | 44% | . | . | . | 67% | .
COc1cc(C(CCN2CCCC2)c2c(OC)cc(OC)c3c(C)cc(=O)oc23)cc(OC)c1OC (configuration not stated) | 7.4µM* | -5% | 16 | 3% | 9.3µM* | -2
O=C(Nc1cccc([N+](=O)[O-])c1)C(=O)N1CCCCC1 | ? | 4% | 69* | 1% | 31% | 43*
O=C(COC(=O)CNC(=O)C1CCCCC1)Nc1ccc2c(c1)OCCO2 | ? | 5% | 43 | . | 26% | 26*
COc1cc(F)ccc1S(=O)(=O)N1CCN(Cc2ccccc2)CC1 | -11% | -8% | . | 6% | ? | 1
COc1ccc(CNc2ccccc2SC)cc1OC | . | ? | 33 | -4% | -52% | 37*
CC1CC(C)CN(CCOc2ccccc2-c2ccccc2)C1 (configuration not stated) | ? | -7% | 4 | -21% | 10µM* | -5
COc1ccc(N=CC2=C(O)CC(C)(C)CC2=O)cc1 | . | -2% | 65* | -15% | 1% | 36*
COc1ccc(CC(=O)OCC(=O)Nc2ccc(C(=O)Nc3ccc(OC)cc3)cc2)cc1 | 34% | 0% | 15 | 8% | 39% | -1
SMILES | Pf growth 48h | Giardia FBPA inh | Shiga toxin inh | NS1 function inh | Pf growth 96h | CHX counter
O=[N+]([O-])c1ccc(C=Nc2cccc3ccccc23)s1 | ? | ? | 38 | -44% | 36% | -3
Cc1ccc(C(=O)N/C(=C\c2cn(S(=O)(=O)N(C)C)c3ccccc23)C(=O)NCCCn2ccnc2)cc1 | ? | 11% | -4 | 4% | -22% | 0
CC(=O)Nc1sc(N/N=C\c2ccco2)nc1-c1cccs1 | ? | -29% | 33 | 6% | ? | 12*
Oc1ccccc1N1CCN(c2ncnc3scc(-c4ccc(F)cc4)c23)CC1 | 13µM* | -2% | -3 | 0% | ? | 1
CCOC(=O)C1(Cc2cccc(OC)c2)CCN(Cc2cccc(OC)c2OC)CC1 | ? | -4% | 6 | -4% | ? | -2
CC(=O)c1ccc(NS(=O)(=O)c2ccc(C)cc2)cc1 | . | 15% | 1 | -2% | 34% | 9
c1cnc2c(c1)ccc1ncccc12 | 9% | 2% | -13 | -6% | 13% | 1
Cc1cc(F)ccc1S(=O)(=O)Nc1ccccc1C(=O)NCc1cccnc1 | -14% | 10% | 34 | 0% | 13% | -4
CC(C)C(=O)Nc1cccc(NC(=S)NC(=O)c2ccc3c(c2)OCO3)c1 | ? | . | -20 | -13% | -38% | -3
CC(=O)c1ccc(S(=O)(=O)Nc2ccccc2C(=O)NC2CC2)cc1 | 2% | . | . | . | 2% | .
C=CCn1c(C)cc(C2=NNC(=Nc3ccc(C)cc3)SC2)c1C | ? | -4% | -9 | . | ? | 10
CC(C)Cn1c(=O)c(C(=O)Nc2ccccc2S(N)(=O)=O)c(O)c2ccccc21 | 2% | -5% | 11 | 15% | -3% | 8
Cc1ccc(NC(=O)Cn2ccc([N+](=O)[O-])n2)cc1Cl | -9% | 1% | 1 | . | ? | -3
O=C(Cc1ccccc1)Nc1ccc(SC(F)F)cc1 | 123% | -17% | 35 | -19% | 0% | 41*
COc1ccc(N2CCN(C(=O)CN3C(=O)NC4(CCCCCC4)C3=O)CC2)cc1 | -21% | . | . | . | ? | .
Clc1ccc2c(c1)N(CCCN1CCCC13CCCCC3)c1ccccc1S2 | . | . | . | -8% | . | .
NC(=O)c1ccccc1NC(=O)c1ccc2c(c1)OCO2 | 288% | -1% | 55* | -22% | 1% | 41*
COc1cc(C2NC(=O)CCC2[N+](=O)[O-])c(OC)cc1Br (configuration not stated) | 35% | 2% | -13 | 2% | 6.6µM* | 14
CC1CCC(NC(=O)c2ccc(NC(=O)CC3SC(N4CCCC4)=NC3=O)cc2)CC1 (configuration not stated) | 41% | . | . | . | 29% | .
CN(C)c1ccc(/C=C/c2cc[n+](C)c3ccccc23)cc1 | 1µM* | ? | 25 | -59% | ? | 27*
CCc1cc(=O)[nH]c(SCC(=O)N2CCC(Cc3ccccc3)CC2)n1 | -5% | . | . | . | -8% | .
Cc1nc(NC(=O)c2cccs2)ccc1Br | 319% | 0% | 106* | -8% | 22% | 54*
